# Measured values published in PubChem BioAssay AID720630 (Broad Institute, 2013).
# Results filed as inconclusive are left out. Activity calls are given as the source filed them. How the calls were made is not given here.
# Experiment: caspase-3/7 apoptosis induction in HUVEC, dose response, mechanism study for HRAS target identification, cell-based, multiple timepoints, luminescence, dry powder (AID 720630)
# Details: caspase-3/7 luminescence; for caspase activation: at 35 µM (top of the series)
# [1] = measured here: max caspase activation timepoint 1, at 0.001 µM, test 1, stronger effect = higher value
SMILES,caspase activation,max activity [1] [%],"max activity (measured here: max caspase activation timepoint 2, at 16 µM, test 2, stronger effect = higher value) [%]","max activity (measured here: max caspase activation timepoint 3, at 4.2 µM, test 3, stronger effect = higher value) [%]","max activity (measured here: max caspase activation timepoint 2, at 1 µM, test 2, stronger effect = higher value) [%]","max activity (measured here: max caspase activation timepoint 3, at 0.008 µM, test 3, stronger effect = higher value) [%]"
CCC(=O)N(c1ccc(OC)c(Cl)c1)C(C(=O)NCCc1ccccc1)c1cccs1 (stereo not drawn),8.9% (inactive),-18.6,-23.7,-13.9,–,–
Cc1onc(C(=O)N2CCN(C(c3ccc(Cl)cc3)c3ccc(Cl)cc3)CC2)c1[N+](=O)[O-],-6.38% (inactive),-21.9,–,–,-18.4,-32.1
